Laboratory results as given in PubChem BioAssay AID485270 (The Scripps Research Institute Molecular Screening Center, 2010).
Where “and” joins values, the source holds several entries; their conditions need not be identical. Identical values can stand only once. Among all 330,000 compounds or so, about 5,800 (1.8%) were called active. Rule as the data show it: active = inhibition mostly above about 38% (no sharp cut-off); inactive = mostly below about 40%. The entries come from a sample that favours actives as a whole. A structure can be active in one record and inactive in another.

Target: Orexin/Hypocretin receptor type 1 (Homo sapiens) (UniProt O43613)
Sequence (O43613 whole entry, looked up): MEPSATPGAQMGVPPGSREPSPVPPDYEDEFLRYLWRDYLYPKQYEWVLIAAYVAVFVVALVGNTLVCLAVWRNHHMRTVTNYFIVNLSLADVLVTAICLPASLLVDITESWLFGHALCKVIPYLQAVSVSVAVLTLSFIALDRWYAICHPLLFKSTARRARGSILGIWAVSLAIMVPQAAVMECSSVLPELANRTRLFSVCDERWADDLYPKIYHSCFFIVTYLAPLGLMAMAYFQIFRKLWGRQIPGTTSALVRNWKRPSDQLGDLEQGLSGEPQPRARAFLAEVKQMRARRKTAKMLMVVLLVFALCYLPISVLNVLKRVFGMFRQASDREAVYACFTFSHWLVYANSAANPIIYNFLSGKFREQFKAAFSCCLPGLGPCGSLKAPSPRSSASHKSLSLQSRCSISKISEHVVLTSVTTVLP
Test: antagonists of human orexin 1 receptor (OX1R) (AID 485270);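 also: 0% = agonist challenge alone and 100% = reference antagonist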
Conditions: OX1R-expressing cells, FRET antagonist read-out; at 6.6 µM; stronger effect = higher value

SMILES | inhibition
O=C1OC[C@@H]2CCCN2C(=O)[C@H](CC(=O)N(CCO)Cc2ccccc2)C/C=C\CC[C@@H]1Cc1ccc(F)cc1 | 4.88% (inactive)
C[C@@H]1C(c2ccc(F)cc2)=NN(c2ccc(Br)cc2)[C@H]1C(=O)N1CCOC1=O | 13.5% (inactive)
COCC(C)n1c(SCC(=O)NC2CCCCC2C)nc2ccccc2c1=O (stereo unspecified) | 39.7% (active)
Cc1ccc(S(=O)(=O)N2C[C@@H]3CCCC[C@@H]3[C@@H](C)[C@H]2c2cn(Cc3ccccc3)c3ccc(F)cc23)cc1 | 3.67% (inactive)
Cc1ccc(C)c(NS(=O)(=O)c2c(C)[nH]c(C)c2C(=O)N2CCCCC2)c1 | 49.2% (active)
Cc1nc2nc(SCC(=O)Nc3cccc(F)c3)[nH]c2cc1Br | 57.5% (active)
Cc1ccc(C)c(NC(=O)COC(=O)c2nn(C)c(=O)c3ccccc23)c1 | 4.64% (inactive)
Cc1nn(-c2ccccc2)c(Cl)c1/C=N/NC(=O)c1nn(C)cc1[N+](=O)[O-] | 41.5% (inactive)
O=C(O[C@H]1[C@H](Cc2ccccc2)NS(=O)(=O)[C@H]2C[C@@H]3C=C[C@]12O3)c1ccc([N+](=O)[O-])cc1 | 15.9% (inactive)
COc1ccc2[nH]c(=O)c(CN(CC3CCCO3)C(=O)Nc3ccccc3)cc2c1 (stereo unspecified) | 5.34% (inactive)
COc1ccc(-c2nc3cc(C)ccn3c2NC2CCCCC2)cc1SC1CCCCC1 | 11.5% (inactive)
Cn1nnnc1SCC(=O)Nc1nc2ccccc2s1 | 14.3% (inactive)
COc1cc2c(-c3ccc4c(c3)OCO4)c(-c3ccsc3)oc(=O)c2cc1OC | 16.2% (inactive)
Oc1c(Cl)cc(Cl)c(Cl)c1Cc1c(O)c(Cl)cc(Cl)c1Cl | 60.5% (active)
N#Cc1ccc(C(=O)Nc2cccc3cccnc23)c(F)c1 | 11% (inactive)
Cc1cccc(-c2nc3ccc(C(=O)NCCN4CCN(C)CC4)cc3nc2-c2cccc(C)c2)c1 | 17.7% (inactive)
O=C(COC(=O)COc1ccccc1F)Nc1cccc(S(=O)(=O)N2CCCCC2)c1 | -4.71% (inactive)
COc1ccc(/C=C2\SC(=O)N(CCC(=O)NC3CCS(=O)(=O)C3)C2=O)cc1 (stereo unspecified) | 49.4% (active)
Cc1c(C(=O)Nc2cccc(S(=O)(=O)N3CCOCC3)c2)oc2ccccc12 | 24.2% (inactive)
COc1ccccc1-c1sc2ccccc2c1C#CC1(O)CCCCC1 | 6.27% (inactive)
COc1ccc(CCn2c(=N)c(C(=O)NCC3CCCO3)cc3c(=O)n4cccc(C)c4nc32)cc1OC (stereo unspecified) | 10.8% (inactive)
C[C@H](CO)N1C[C@H](C)[C@@H](CN(C)C(=O)NC2CCCCC2)Oc2ccc(NC(=O)c3ccncc3)cc2C1=O | 1.49% (inactive)

SMILES | inhibition
Cc1cccc(-c2noc(-c3ccc(F)cc3)n2)c1 | 1.69% (inactive)
O=C1NC[C@@H](c2ccccc2)OC(=O)[C@H](Cc2ccc(F)cc2)CC/C=C/C[C@H]1CC(=O)N(CCO)Cc1ccccc1 | 28.2% (inactive)
Cc1nnsc1C(=O)N/N=C/c1ccccc1Cl | 3.68% (inactive)
COC(=O)COc1cccc2c(=O)n(CC(=O)NCCc3ccc(OC)c(OC)c3)ccc12 | 1.07% (inactive)
CCOC(=O)C1C(c2ccc(Cl)cc2)NC(=S)NC1(O)C(F)(F)F (stereo unspecified) | 2.06% (inactive)
Cc1ccc(S(=O)(=O)N2CCN(CC(=O)N/N=C/c3cc([N+](=O)[O-])ccc3Cl)CC2)cc1 | 19.3% (inactive)
Cc1ccc(C)c(-c2nnc(NC(=O)CS(=O)(=O)c3ccccc3)o2)c1 | 12.7% (inactive)
O=C(CC1SC(N2CCOCC2)=NC1=O)Nc1ccccc1F (stereo unspecified) | -1.73% (inactive)
COc1ccc(S(=O)(=O)N2CCOCC2)cc1NC(=O)CSc1nnc(NC2CC2)s1 | 5.24% (inactive)
CCn1nnc2cc(C(=O)Nc3ccc(C(=O)OC(C)C)cc3)ccc21 | 16.8% (inactive)
COc1cc(NC(=O)COC(=O)c2ccc([N+](=O)[O-])s2)cc(OC)c1OC | 47.4% (active)
O=C(C1CCCN(S(=O)(=O)c2ccccc2)C1)N1CCN(c2ccc(F)cc2)CC1 (stereo unspecified) | 13.8% (inactive)
CCOc1ccc(Br)cc1S(=O)(=O)Nc1ccc(S(=O)(=O)Nc2cc(C)on2)cc1 | -0.05% (inactive)
O=C(CN1C(=O)c2ccc([N+](=O)[O-])cc2C1=O)Nc1nnc(C2CC2)s1 | 21.3% (inactive)
Cc1ccc(NC(=O)CN(C)CC(=O)Nc2cccc(F)c2)cc1[N+](=O)[O-] | 30% (inactive)
COc1ccc(C(CNC(=O)c2cccc(NS(=O)(=O)c3ccc(C)c(F)c3)c2)N2CCCC2)cc1 (stereo unspecified) | 6.44% (inactive)
O=C(Nc1nnc(C2=COCCO2)o1)c1ccc([N+](=O)[O-])s1 | 88.5% (active)
O=C1C(=O)N(CCN2CCOCC2)C(c2cccc(Cl)c2)/C1=C(/O)c1ccc2c(c1)OCO2 (stereo unspecified) | 13.6% (inactive)
COc1ccc(-c2cc(C(=O)N(C)Cc3ccccc3)c3ccccc3n2)cc1 | 1.22% (inactive)
CC1CCCN(C(=O)CN2C(=O)c3ccccc3S2(=O)=O)C1 (stereo unspecified) | 1.18% (inactive)
Cc1ccc(C(=O)N2CCCC(c3ccccc3)=N2)cc1 | 64.4% (active)
O=c1c2cc([N+](=O)[O-])ccc2nc2n1CCC2 | 59.2% (active)

SMILES | inhibition
Cc1c(C(=O)OC(C)C)sc(NC(=O)c2cccnc2)c1C#N | 54.5% (inactive)
CC[C@@H](C)[C@@H]1CN([C@@H](C)CN2CCC[C@H]2CN2C(N)=NC[C@H]2C(C)C)C(=N)N1CCc1ccc(Cl)c(Cl)c1 | -3.86% (inactive)
O=C1C(=O)N(CCN2CCOCC2)C(c2ccccn2)/C1=C(/O)c1ccc(Cl)cc1 (stereo unspecified) | 55.2% (active)
O=[N+]([O-])c1ccccc1Nc1ccc(O)cc1 | 50.7% (inactive)
COc1cc(NC(=O)COC(=O)c2cc(S(=O)(=O)N3CCOCC3)ccc2F)cc(OC)c1 | 15.3% (inactive)
COC(=O)[C@]1(Cc2ccccc2)N[C@H](CN(C)S(=O)(=O)c2ccc(OC(F)(F)F)cc2)[C@@H]2C(=O)N(C)C(=O)[C@@H]21 | 5.12% (inactive)
Cc1ccc(C(=O)C[n+]2cc(-c3ccccc3)n3c2CCCCC3)cc1 | 9.82% (inactive) and 16.5% (inactive)
CC(C)(C)NC(=O)CN(C(=O)c1ccc(Cl)nc1)c1cccc2ccccc12 | 9.37% (inactive)
O=C(NNC(=O)c1ccc(Cl)nc1)c1ccc(Br)cc1 | 8.95% (inactive)
CC(C)(C)NC(=O)Cn1cnc2cc([N+](=O)[O-])ccc2c1=O | 132% (active)
C=CCC[C@H](Cc1ccc(F)cc1)C(=O)OC[C@@H](Cc1c[nH]c2ccccc12)NC(=O)[C@H](CC=C)CC(=O)N[C@H](CO)Cc1ccccc1 | 3.33% (inactive)
O=C(NCCc1ccco1)c1ccc(OCc2cn3ccccc3n2)cc1 | 8.69% (inactive)
Cc1cc(C)nc(NC(=O)Nc2ccccc2C(F)(F)F)n1 | 19.6% (inactive)
O=C(Cn1c[n+](CC(=O)c2ccc([N+](=O)[O-])cc2)cn1)c1ccc([N+](=O)[O-])cc1 | 41% (active) and 49.5% (inactive)
Cc1ccc(S(=O)(=O)N2CCCCC2)cc1NC(=O)CCNC(=O)c1ccccc1 | 2.26% (inactive)
O=C(/C=C/c1ccco1)Nc1ccc(Oc2ccccc2)cc1 | 62.7% (inactive)
CC1CN(C(=O)c2ccccc2NS(=O)(=O)c2cccc([N+](=O)[O-])c2)CC(C)O1 (stereo unspecified) | 27.1% (inactive)
O=C1C=CN2CCCC2CC1 (stereo unspecified) | 13.3% (inactive)
Cc1c(CN2CC[C@@H](N3CCN(c4ccccn4)CC3)[C@H](O)C2)[nH]c2ccc(F)cc12 | -1.02% (inactive)
Cc1cccc(C(=O)OCC(=O)NC(C)C2CC3CCC2C3)c1O (stereo unspecified) | 17.1% (inactive)
COc1ccc(-c2noc(-c3cccc(OC)c3OC)n2)cc1OC | 45.8% (active)
COc1ccc2ccccc2c1/C=N/NC(=O)c1cc(C)[nH]n1 | 39.3% (inactive)

SMILES | inhibition
CCN(C(=O)CSc1ncnc2sccc12)c1c(N)n(Cc2ccccc2)c(=O)[nH]c1=O | 42.3% (active)
COc1cccc(CNC(C)C(=O)Nc2ccc(S(=O)(=O)N3CCCC3)cc2)c1 (stereo unspecified) | 2.03% (inactive)
Cc1ccc(S(=O)(=O)N(C)c2ccc(OCC(=O)OCc3ccc(C#N)cc3)cc2)cc1 | 5.89% (inactive)
C=C(C)C(=O)Nc1cccc(C(C)=O)c1 | 8.59% (inactive)
CC1CCN(S(=O)(=O)c2ccc(NC(=O)C3CC(=O)N(c4ccccc4)C3)cc2)CC1 (stereo unspecified) | 25.5% (inactive)
CC1CCCCC1NC(=O)COc1ccc(C#N)cc1 (stereo unspecified) | 1.71% (inactive)
O=C(COC(=O)c1ccncc1)Nc1ccc2c(c1)OCO2 | 9.22% (inactive)
O=C(Nc1ccccc1)O/N=C1\CCCCC1c1ccc([N+](=O)[O-])cc1[N+](=O)[O-] (stereo unspecified) | 28.9% (inactive)
O=C(Cn1cnc2ccccc2c1=O)NNC(=O)c1ccccc1F | 6.41% (inactive)
COc1cccc(C(=O)NNC(=O)c2cccc(F)c2)c1 | -10.7% (inactive)
O=C(COc1ccc(Br)cc1F)NCC1(N2CCCCC2)CCCCC1 | 9.11% (inactive)
COc1cc(Cl)c(C)cc1NC(=O)CSc1nnc(-c2cccnc2)n1Cc1ccco1 | 15.5% (inactive)
CS(=O)(=O)c1ccc(C(=O)NNC(=O)c2cccs2)cc1 | 1.62% (inactive)
Cc1ccc(-n2nc3ccc(NC(=O)/C=C/c4ccco4)cc3n2)cc1C | 21.4% (inactive)
C[C@@H]1CN([C@@H](C)CO)C(=O)c2cc(NC(=O)C3CC3)ccc2O[C@H]1CN(C)C | 1.14% (inactive)
CCOc1cc(/C=C2\SC(N3CCCCC3)=NC2=O)ccc1O | 25.6% (inactive)
CC(=O)OCCC(C)C | 3.23% (inactive)
COc1cc(C(=S)N2CCOCC2)cc(OC)c1OC(=O)c1ccc([N+](=O)[O-])cc1[N+](=O)[O-] | 113% (active)
O=C(NNS(=O)(=O)c1c(F)cc(F)c(Cl)c1F)C12CC3CC(CC(C3)C1)C2 | 6.19% (inactive)
C=CCSc1nnc2c(n1)-c1cccc3cccc-2c13 | 56.6% (active)
